# Source: PubChem BioAssay AID602281 (The Scripps Research Institute Molecular Screening Center, 2012)
# In all, about 360,000 compounds went through this assay and about 2,900 (0.81%) were called active. This is one part of a sample in which actives are shown more often than they occur.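 The calls were made as follows: active = inhibition above the mean inhibition across every tested compound plus 3 SD (cut at about 22% in these data); inactive = the rest.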
# Biological target: Perilipin-5 (Homo sapiens) + 1-acylglycerol-3-phosphate O-acyltransferase ABHD5 (Homo sapiens) (UniProt Q00G26+Q8WTS1)
# Experiment: blockers of ABHD5 binding to perilipin-5 – cell lysate, split luciferase complementation, luminescence, primary screen (AID 602281);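 also: 0% = DMSO only wells and the 100% control is not disclosed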
# Settings: Split G. princeps luciferase complementation, 4 h, at 4 µM, stronger effect = higher value
# Perilipin-5 (Homo sapiens) + 1-acylglycerol-3-phosphate O-acyltransferase ABHD5 (Homo sapiens), sequence (Q00G26 whole entry, looked up): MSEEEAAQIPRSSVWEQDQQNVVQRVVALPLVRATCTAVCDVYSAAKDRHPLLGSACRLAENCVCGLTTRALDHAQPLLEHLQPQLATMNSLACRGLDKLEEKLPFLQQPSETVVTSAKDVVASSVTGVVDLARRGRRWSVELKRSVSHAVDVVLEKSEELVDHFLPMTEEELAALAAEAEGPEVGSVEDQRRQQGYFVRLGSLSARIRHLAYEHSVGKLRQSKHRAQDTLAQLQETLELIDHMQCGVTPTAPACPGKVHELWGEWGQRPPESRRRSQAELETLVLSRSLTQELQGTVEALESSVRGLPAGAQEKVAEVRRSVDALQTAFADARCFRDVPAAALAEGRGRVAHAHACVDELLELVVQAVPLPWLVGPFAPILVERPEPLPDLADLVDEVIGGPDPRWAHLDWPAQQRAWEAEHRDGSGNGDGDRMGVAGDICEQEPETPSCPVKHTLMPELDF
# Perilipin-5 (Homo sapiens) + 1-acylglycerol-3-phosphate O-acyltransferase ABHD5 (Homo sapiens), sequence (Q8WTS1 whole entry, looked up): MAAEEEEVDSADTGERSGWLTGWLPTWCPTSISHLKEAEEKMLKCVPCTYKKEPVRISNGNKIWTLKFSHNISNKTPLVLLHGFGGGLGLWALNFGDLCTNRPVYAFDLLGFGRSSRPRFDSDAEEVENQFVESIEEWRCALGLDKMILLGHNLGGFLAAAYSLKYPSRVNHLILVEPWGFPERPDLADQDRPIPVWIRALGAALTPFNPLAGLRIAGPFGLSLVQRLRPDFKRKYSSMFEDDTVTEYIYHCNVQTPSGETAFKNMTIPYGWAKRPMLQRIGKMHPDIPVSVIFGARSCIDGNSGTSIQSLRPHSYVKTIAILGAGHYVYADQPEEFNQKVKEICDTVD
row,Compound,inhibition
1,O=C(Cn1nc(C(=O)O)c2ccccc2c1=O)Nc1ccc(F)cc1,4.56% (inactive)
2,CCNC(=O)CC1C(=O)N(c2ccc(OC)cc2)C(=O)N1CCOC (stereo not drawn),2.8% (inactive)
3,O=C(CCN1CCc2ccccc2C(O)(c2ccccc2)C1)c1ccc2c(c1)OCCO2 (stereo not drawn),40.8% (active)
4,CC(C)CCOc1ccc(C(=O)C[N+]2(C)CCOCC2)cc1,1.19% (inactive)
5,CCOC(=O)C(Cc1ccc(N)cc1)N1C(=O)c2ccccc2C1=O (stereo not drawn),-1% (inactive)
6,Cn1sc(=O)c2cc(S(=O)(=O)NC3CC3)ccc21,43.1% (active)
7,Cc1ccc(C(=O)Cc2nnc(C)s2)cc1,10.8% (inactive)
8,Cc1ccc(Cn2c(C)nc3c(c2=O)c2nc4ccccc4nc2n3Cc2ccco2)cc1,65.3% (active)
9,CC(C)(C)NC(=O)C(CCc1ccccc1)n1c(=O)c(-c2ccccc2)nc2ccccc21 (stereo not drawn),22.9% (active)
10,O=C(Cc1ccccn1)c1ccc(O)cc1O,-1.78% (inactive)
11,CC1CCCC(NC(=O)COC(=O)c2ccccc2C(=O)N(C)C2CCCCC2)C1C (stereo not drawn),1.5% (inactive)
12,CCn1c(SC)nc(O)c(C(c2ccc(OC)c(O)c2)c2c(O)nc(SC)n(CC)c2=O)c1=O,30.9% (active)
13,Cc1ccccc1C(CC(=O)c1cccs1)C(C#N)C#N (stereo not drawn),22.1% (active)
14,NC(=O)C(Cc1ccccc1)NC(=O)C12CC3CC(CC(C3)C1)C2 (stereo not drawn),-7.59% (inactive)
15,C#CCOCCOCCOCCNc1nc(N2CCN(C(=O)C([C@@H](C)O)n3cc([C@@H](N)CCCCN)nn3)CC2)nc(N2CCN(C(=O)[C@H](CCCCN)n3cc(CN)nn3)CC2)n1 (stereo partly drawn),8.85% (inactive)
16,CC1CCCN(CCCNC(=O)CN2C(=O)COc3ccc(S(=O)(=O)N4CCOCC4)cc32)C1 (stereo not drawn),-1.77% (inactive)
17,COc1ccccc1CNS(=O)(=O)c1cc(C(=O)NCc2ccccn2)c(Cl)cc1Cl,2.36% (inactive)
18,O=[N+]([O-])c1ccc(N=NNc2ccc([N+](=O)[O-])cc2)cc1,-4.36% (inactive)
19,CSc1nc(-c2ccccc2)nc(C(Cl)Cl)n1,-6.27% (inactive)
20,CCN(CC(=O)Nc1c(F)cccc1F)C(=O)c1ccc(-c2ccc(C(C)=O)cc2)o1,-6.21% (inactive)
21,O=C(Cn1cnc2c(nnn2-c2ccccc2)c1=O)N1CCC(Cc2ccccc2)CC1,7.96% (inactive)
22,CCN(C(=O)CSc1nc(N)cc(=O)[nH]1)C1CCS(=O)(=O)C1 (stereo not drawn),-2.61% (inactive)
23,O=C(NCc1ccccn1)c1c(O)c2c([nH]c1=O)CCCC2,3.03% (inactive)
24,CCc1ccc(OC2(C)CCN(CCOc3ccc(C)cc3)C2)cc1 (stereo not drawn),-1.92% (inactive)

row,Compound,inhibition
1,Cc1ccsc1C(=O)NC1CCCCC1C (stereo not drawn),4.79% (inactive)
2,CCN1CCC(O)(/C=C/c2ccc(C)cc2)C(C(=O)/C=C/c2ccc(C)cc2)C1 (stereo not drawn),75% (active)
3,CC1(C)CCSC(/C=C/c2ccccc2)=N1,40.5% (active)
4,CCOc1ccc(NC(=S)NC(=O)/C=C/c2ccc(OC)cc2)c([N+](=O)[O-])c1,2.26% (inactive)
5,CCN1/C(=C\c2ccc3ccccc3[n+]2CC)Sc2cc(C)ccc21,28.2% (active)
6,COc1ccc(N(Cc2cc3ccc(C)cc3[nH]c2=O)S(=O)(=O)c2ccccc2)cc1,-3.39% (inactive)
7,COc1cc(NC(=S)NCCSc2ccc(C)cc2)cc(OC)c1,-1.88% (inactive)
8,COc1ccc(C2SCCN2S(=O)(=O)c2ccccc2)cc1OC (stereo not drawn),-4.96% (inactive)
9,CC(=O)N1CSCC1C(=O)O (stereo not drawn),3.52% (inactive)
10,O=NN(CCCl)C(=O)NCCc1cccc[n+]1[O-],1.74% (inactive)
11,CCOC(=O)C(=Cc1ccccc1)C(=O)c1ccccc1,86.5% (active)
12,COc1ccc(OC)c(/C(C)=N\NC(=O)c2cc3cc(Cl)ccc3n2C)c1,5.51% (inactive)
13,Cc1cn(C2C=CC(CO)O2)c(=O)[nH]c1=O (stereo not drawn),6.6% (inactive)
14,COc1ccccc1CN(C)c1nnnn1-c1ccccc1,-3.16% (inactive)
15,COC(=O)[C@@]1(Cc2ccc(F)cc2)[C@H]2c3cc(C(=O)N4CCCC4)n(Cc4ccc(OC(F)(F)F)cc4)c3C[C@H]2CN1C(=O)c1ccccc1,22.3% (active)
16,CN(C)CCOC(=O)C(c1ccccc1)C1(O)CCCC1 (stereo not drawn),-6.36% (inactive)
17,CC(C)CN1CCC1(C)C(=O)Nc1ccc(OC(F)F)cc1 (stereo not drawn),-1.42% (inactive)
18,O=C(c1ccc(Cl)c(S(=O)(=O)N2CCCCCC2)c1)N1CCN(c2ccc(O)cc2)CC1,1.37% (inactive)
19,CCO[C@H]1OC(C(=O)Nc2ccccc2)=C[C@@H](C2CC2)[C@@H]1CCCO,-3.76% (inactive)
20,COC(=O)C[C@H]1C[C@@H]2c3cc(N(C)C)ccc3O[C@@H]2[C@H](CO)O1,0.67% (inactive)
21,COc1ccc(/C(O)=C2/C(=O)C(=O)N(CC3CCCO3)C2c2ccc(OC)c(OC)c2)cc1 (stereo not drawn),1.46% (inactive)
22,COc1ccccc1NC(=O)CSc1nnc(Cn2nnc(-c3ccccc3)n2)n1-c1ccccc1,7.76% (inactive)
23,Cc1cccc(C)c1NC(=O)C(c1cccc2ccccc12)n1c(=O)c(-c2ccco2)nc2ccccc21 (stereo not drawn),71.4% (active)
24,O=C(Cn1c(=O)n(Cc2ccco2)c(=O)c2ccccc21)NCC1CCCO1 (stereo not drawn),-2.17% (inactive)

row,Compound,inhibition
1,O=C(C1CCCO1)N1CCN(C(=O)C23CC4CC(CC(C4)C2)C3)CC1 (stereo not drawn),0.93% (inactive)
2,CC1(C(=O)NCc2ccc3c(c2)OCO3)CCN1C(=O)Cc1cccc2ccccc12 (stereo not drawn),0.84% (inactive)
3,NC(=O)c1ncn([C@@H]2O[C@H](CNCc3cnc(N4CCOCC4)s3)[C@@H](O)[C@H]2O)n1,-2.34% (inactive)
4,O=Cc1ccc(OCc2cn3ccccc3n2)cc1,-8.56% (inactive)
5,C[C@@H]1C[C@@H]2O[C@H]2/C=C\C=C\C(=O)Cc2c(Cl)c(O)cc(O)c2C(=O)O1,27.7% (active)
6,COC(=O)C1(C)NC(c2ccccc2OC)C2C(=O)N(c3ccccc3)C(=O)C21 (stereo not drawn),69.3% (active)
7,Cc1cccc(NC(=O)c2cccc(C(=O)Nc3cccc(C)c3C)n2)c1C,-2.21% (inactive)
8,Cc1cccc(C)c1NC(=O)CN1C(=O)C(C)Oc2ccccc21 (stereo not drawn),-5.51% (inactive)
9,COC(=O)[C@@]1(Cc2ccc(OC)cc2)[C@H]2c3cc(C(=O)N4CCCC4)n(Cc4ccc(OC(F)(F)F)cc4)c3C[C@H]2CN1C(=O)c1ccccc1,18.3% (inactive)
10,NS(=O)(=O)c1ccc(NC(=O)COC(=O)C2(c3ccc(F)cc3)CCCC2)cc1,-6.25% (inactive)
11,COC(=O)Cc1ccc(N(Cc2ccccc2F)S(=O)(=O)c2ccc(Br)cc2)cc1,0.04% (inactive)
12,CC1(OC(=O)C2CCCC2)C(=O)C=C2C=C(c3ccc(C#N)cc3)OC=C2C1=O (stereo not drawn),22.6% (active)
13,CN1CCN(C2Cc3ccc(Cl)cc3Sc3ccc(F)cc32)CC1 (stereo not drawn),10.5% (inactive)
14,COc1cc(N2C(=O)c3ccccc3C2=O)c(Cl)cc1C(=O)OCC(=O)N1CCOCC1,-1.51% (inactive)
15,CC(C)[C@H](NC(=O)c1ccc(F)cc1)C(=O)OCC(=O)NC(=O)c1cccn1C,-4.59% (inactive)
16,O=C(CS(=O)(=O)Cc1ccccc1)Nc1cccnc1,-3.38% (inactive)
17,Cc1ccc(-c2nnc(C)c(N3CC(C)OC(C)C3)n2)cc1 (stereo not drawn),-1.84% (inactive)
18,CCN(CC)S(=O)(=O)c1cccc(-c2n[nH]c(=S)n2/N=C/c2ccc(C(=O)OC)cc2)c1,-11.2% (inactive)
19,CN(CC(=O)NCCc1ccccc1)S(=O)(=O)c1cnc[nH]1,1.21% (inactive)
20,COC(=O)c1ccc2nc(-c3ccc(C)cc3)c(Cc3ccc(OC)cc3C)n2c1,0.21% (inactive)
21,Brc1ccc(-c2nn[nH]n2)cc1,-0.33% (inactive)
22,O=C(CSc1nc(C2CC2)nc2ccccc12)Nc1cccc(O)c1,-2.61% (inactive)
23,CSc1nccc(NC(=O)c2ccc(C(C)(C)C)cc2)n1,-0.98% (inactive)
24,O=C(COC(=O)CN1C(=O)C2CCCCC2C1=O)Nc1ccc(F)c(F)c1F (stereo not drawn),-2.34% (inactive)

row,Compound,inhibition
1,Cc1cc(O)ccc1-c1cc(C(=O)NCc2cc(C(F)(F)F)cc(C(F)(F)F)c2)[nH]n1,-13.6% (inactive)
2,CCCn1c(=O)c2[nH]c(C3CCCC3)nc2n(CCC)c1=O,4.3% (inactive)
3,O=C1C=CC(=O)N1c1ccc(N2CCCCC2)cc1,29% (active)
4,NS(=O)(=O)c1ccc(CNC(=O)c2cc(S(=O)(=O)N3CCOCC3)ccc2N2CCCC2)cc1,4.8% (inactive)
5,C[C@H](NC(=O)C1CC(=O)N(c2ccc3c(c2)OCO3)C1)C(=O)NCc1ccco1 (stereo partly drawn),10.8% (inactive)
6,Cc1ccc(OCC(=O)c2cc(C)n(Cc3ccco3)c2C)c([N+](=O)[O-])n1,4.39% (inactive)
7,CCCCN(CCCC)CCNC(=O)CN1C(=O)COc2ccc(S(=O)(=O)N3CCOCC3)cc21,-1.64% (inactive)
8,COc1cccc(OC)c1CN(C)C(=O)c1cnccc1C(F)(F)F,4.28% (inactive)
9,c1ccc(-n2cccc2)c(N2CCCCC2)c1,-0.7% (inactive)
10,Oc1ccc2ccccc2c1N=Nc1nccs1,22.1% (active)
11,O=C1CCCC(O)=C1N=Nc1ccc2ncsc2c1,-5.19% (inactive)
12,CCN(C(=O)c1ccc(Br)cc1)c1ccccc1,0.98% (inactive)
13,CCC(C)NC(=O)C1CCC(=O)N1Cc1ccc(C)cc1 (stereo not drawn),2% (inactive)
14,CCC(C(=O)NC(C)(C)C)n1c(-c2ccccc2)nc2ccccc21 (stereo not drawn),9.54% (inactive)
15,CCOc1cc(C(=O)O)ccc1OCCOc1ccccc1,-0.9% (inactive)
16,O=C(NNc1c2ccccc2nc2ccccc12)c1cc2ccccc2cc1O,26.3% (active)
17,CC(C(=O)c1ccc(-c2ccccc2)cc1)[n+]1cccc(Br)c1 (stereo not drawn),0.81% (inactive)
18,COc1cc(C(O)c2nc(-c3cccc(C(=O)O)c3)cs2)ccc1F (stereo not drawn),7.06% (inactive)
19,COc1ccc(CN2CCC(C)(Oc3cccc(F)c3)C2)c2ccccc12 (stereo not drawn),1.04% (inactive)
20,CCCOc1ccc(C(=O)C(CCC(CNCC)C(=O)c2ccc(OCCC)cc2)CNCC)cc1 (stereo not drawn),34.9% (active)
21,Cn1c(SCC(=O)NC2CCCCC2)nnc1-c1cc2ccccc2o1,-2.37% (inactive)
